Test results taken from PubChem BioAssay (NCI).
Where “and” joins values, the source holds several entries; their conditions need not be identical. Equal values may be shown once. About 83,000 compounds went through this panel and 20% of them were active in at least one assay; those are over-represented in the sample as a whole.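 Negative percent growth values reflect cell death: -40 means 40% of the cells present at the start died, and -100 means all died.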 Values without a mark were called inactive. Calls of active or inactive are those of the source. The calls were made as follows: active = growth percent below 10; inactive = the rest.

These compounds were tested on HL-60(TB) leukemia (assay: NCI-60 one-dose screen, 48 h (100 = growth as untreated, 0 = no growth, -100 = all killed)). Details: 10 µM unless noted.

Row | SMILES | growth
1 | CCOC(=O)Nc1ccc2c(c1)/C(=N\NC(N)=S)c1ccccc1-2 | 55.4% and 78.8%
2 | Cc1cc(C(=O)NN)c(C#N)c(=O)[nH]1 | 111%
3 | Cc1oc2ncnc(Nc3ccccc3)c2c1C(=O)NCCO | 64.9%
4 | COc1cc2nc(-c3ccc(C(F)(F)F)cc3)cc(OCCCN3CCC(O)CC3)c2cc1OC | 27.3%
5 | COc1c(Cl)cc(Cl)c2ccc(C=C3C(=O)NC(=S)NC3=O)nc12 | 102%
6 | NC(N)=NCCCCCNc1noc(Cc2c[nH]c3cc(Br)ccc23)n1 | 44.9%
7 | CCCOC(=O)C1c2cc3c(cc2CC(C)C1C(=O)OCCC)OCO3 (stereo not given) | 111%
8 | CC(=O)Nc1ccc(S(=O)(=O)Cl)cc1 | 103%
9 | COC(=O)c1nc(N)nc(C(=O)OC)c1C(=O)c1ccc(OC)cc1 | 115% and 65.7%
10 | Cc1c(C(=O)/C=C/c2csc3ccccc23)[n+](=O)c2ccccc2n1[O-] | 67.7%
11 | CC(C)OC(=O)c1ccc2[nH]c(O)c(C(=Nc3ccc(N(C)C(=O)CN4CCN(C)CC4)cc3)c3ccccc3)c2c1 | -50.2% (active)
12 | O=C1/C(=C/c2ccc(Cl)cc2)COc2ccc(O)c(O)c21 | -11.7% (active)
13 | CC(C)(C)Nc1c(-c2cccs2)nc2ncccn12 | 66.6%
14 | Oc1ccc(-c2nnc3c4[nH]ccc4ncn23)cc1 | 106%
15 | O=C(N/N=C/c1ccc(F)cc1)c1[nH]c2ccc(I)cc2c1-c1ccccc1 | 51.2%
